These sequences were tested on PPARg:RXRa 270nM:90nM, anti-RXR (NR concentration 270 nM, RXRa partner concentration 90 nM) (assay: PBM binding z-score (relative to random genomic background probes); higher = stronger binding; sequences stand for … in GC…GCGATTGACAGCGTAGAATGAAGG).
How it was run: (§1)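 The probes on custom Agilent 4×180K protein-binding microarrays were double-stranded, with 34-nt variable regions bearing direct-repeat seeds, single-nucleotide variants, half-site ablations and random human genomic background sequences. Incubation lasted 1 h with ligand-free nuclear receptor dimers in PBS pH 7.4, 2% milk, 0.02% Triton X-100, 1 mM DTT, 0.2 mg/mL BSA and 0.4 mg/ml salmon testes DNA. Antibodies against each partner (one per run) detected bound dimers, and fluorescence scans were regression-normalized. Binding z-scores take the random background probes as reference.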
With TCTTGTAGGTCAGCAGGTTAAGAAAGCTGGCCAA the PBM binding z-score was 5.91.
TAGCCTAGGTCATTCAGGGCCCAGTATAGAAAGC showed a PBM binding z-score of 2.34.
AATATAGGGTCACTAGGCCAGAGTAGGTACGAAT was tested, and the PBM binding z-score was 6.68.
CCTCCGAGGACAACAGGAGGTCAGAGCTGCCAGA showed a PBM binding z-score of 0.211.
With CCTAGCTGGTCAAGGTCACACACGCTATAGGTAC the PBM binding z-score was 3.05.
With ATCGAAAGGTCGTCAGGTGAGTATACAGAAAGGC the PBM binding z-score was 3.86.
In the case of ATCGAAAGGTCGTGAGGTGAATATACAGAAAGGC, the PBM binding z-score is reported as 4.97.
Sequence TGAATGAGGTTATAAGAGCAGGGAACGTTGCAAA has a PBM binding z-score of 2.13.
CCTAGTTGGCCAGGAGGTCACACACCGGATATGA was tested, and the PBM binding z-score was 2.91.
AGTCAAAGTTCACTAGGTAACGTCAGATTCAGCT showed a PBM binding z-score of 6.74.
AGAACGAGGGCACGCTGAGTAGATAGCAGAGTAG showed a PBM binding z-score of 1.87.
For TCAGACAGGTGATGGTAACTCAGGTACGCAGTCG, the PBM binding z-score was 1.7.
CCTCGGAGGACAAGAGGAGGTCAGAGCTGCCAGA gave a PBM binding z-score of -0.135.
With ATATGTAGGTTATCGGGTAATTCAGTTTGCGCAT the PBM binding z-score was 5.19.
GCTATTAGTTGAAAGCGCAACCGAATGATTCTCG showed a PBM binding z-score of -0.0229.
CGGCAAAGTTCAAGGTAACGTAACAGAAAGCAGC showed a PBM binding z-score of 4.6.
In the case of ATACCAAGGTGATCGTGAGGTTGTTGATACTAAC, the PBM binding z-score is reported as 0.149.
ACAGACAGGTGAGTGAAGGTACCTCAGCTGGACG gave a PBM binding z-score of -0.227.
In the case of GGAACGACGGCATTCGAGTTGATAGCATGGCGAT, the PBM binding z-score is reported as -0.612.
Work on TCGCGTAGGTTACCAATGGGGCATTCAGCTTTCT yielded a PBM binding z-score of 0.743.
Sequence TTACCAAGGTAAGCTGAGGTCGTTGATCCAACTC has a PBM binding z-score of 0.0724.
CCTACTGGGCCACGAAAGGTCAGTGATTCAGTGA was tested, and the PBM binding z-score was 3.87.
GCTTCTAGATCAAGGTTAAGAAAGACTAAGCTAA was tested, and the PBM binding z-score was 1.77.
ACGATTAGTTGAGACGAGGGCAACCGATAGGTTG gave a PBM binding z-score of -0.0475.
ATATGTAGGTGAGCTGGGGTCATTCAGACTAGGC was tested, and the PBM binding z-score was 5.75.
In the case of CCTAGTTGGTCAGGAGGTCTCACACCGGATATGA, the PBM binding z-score is reported as 0.772.
With CTCGAAAGGTCGTGCTCAGGTGAGGATACCAAAC the PBM binding z-score was 4.04.
CCGGCTGGGGCAAGGTTACCATAACGCACAGCCA showed a PBM binding z-score of 0.822.
CCGACTGGGGCATAAGGTTACCATAAGCCAGCCC showed a PBM binding z-score of 3.15.
Sequence GCGACTGGGGCACAGCAGGTTACCATAAGGTTGG has a PBM binding z-score of 1.45.
AGTCAAAGTTAAGGACGAGGTAACGTAAAGCACG was tested, and the PBM binding z-score was 0.357.
CGTCCAAGGTCAACGTCAGTGAAAGAGACTCGAA showed a PBM binding z-score of 5.51.
ACAGACAGGTGAGTGAATGTAACTCAGCTGGACG showed a PBM binding z-score of -0.286.
For GCTGCTAGGTCAACTGATGGTCAGATAAAGCTCG, the PBM binding z-score was 3.18.
For TGAATGAGGTTATAGGATCAGGGAACGTTGCAAA, the PBM binding z-score was 2.51.
Sequence TAGTCTAGGTCATTGGGCCAGTATAGTACGCATC has a PBM binding z-score of 4.82.
For CCAACTGGGCCAAAGGTCATTGATTCCAATGCTC, the PBM binding z-score was 10.4.
With AGCCAAAGTTCATCTAGGTAACGTAAGATATGCT the PBM binding z-score was 5.53.
Sequence TCATATAGGTCATACAGGTGAAAGTCGGCATCTA has a PBM binding z-score of 6.57.

What follows are sequences tested on PPARg:RXRa 30nM:10nM, anti-RXR (NR concentration 30 nM, RXRa partner concentration 10 nM) in the same assay as above.
How it was run: as §1
TCTTGTAGGTCAGCAGGTTAAGAAAGCTGGCCAA showed a PBM binding z-score of 4.19.
TAGCCTAGGTCATTCAGGGCCCAGTATAGAAAGC was tested, and the PBM binding z-score was 0.126.
In the case of AATATAGGGTCACTAGGCCAGAGTAGGTACGAAT, the PBM binding z-score is reported as 3.94.
Sequence CCTCCGAGGACAACAGGAGGTCAGAGCTGCCAGA has a PBM binding z-score of -0.642.
CCTAGCTGGTCAAGGTCACACACGCTATAGGTAC showed a PBM binding z-score of 0.699.
ATCGAAAGGTCGTCAGGTGAGTATACAGAAAGGC gave a PBM binding z-score of 1.5.
Work on ATCGAAAGGTCGTGAGGTGAATATACAGAAAGGC yielded a PBM binding z-score of 2.
TGAATGAGGTTATAAGAGCAGGGAACGTTGCAAA was tested, and the PBM binding z-score was 0.717.
With CCTAGTTGGCCAGGAGGTCACACACCGGATATGA the PBM binding z-score was 0.806.
AGTCAAAGTTCACTAGGTAACGTCAGATTCAGCT gave a PBM binding z-score of 4.13.
For AGAACGAGGGCACGCTGAGTAGATAGCAGAGTAG, the PBM binding z-score was 0.547.
TCAGACAGGTGATGGTAACTCAGGTACGCAGTCG was tested, and the PBM binding z-score was 3.35.
With CCTCGGAGGACAAGAGGAGGTCAGAGCTGCCAGA the PBM binding z-score was -0.865.
ATATGTAGGTTATCGGGTAATTCAGTTTGCGCAT was tested, and the PBM binding z-score was 2.91.
With GCTATTAGTTGAAAGCGCAACCGAATGATTCTCG the PBM binding z-score was 0.0302.
CGGCAAAGTTCAAGGTAACGTAACAGAAAGCAGC showed a PBM binding z-score of 1.59.
For ATACCAAGGTGATCGTGAGGTTGTTGATACTAAC, the PBM binding z-score was 0.0438.
In the case of ACAGACAGGTGAGTGAAGGTACCTCAGCTGGACG, the PBM binding z-score is reported as -0.761.
For GGAACGACGGCATTCGAGTTGATAGCATGGCGAT, the PBM binding z-score was -0.766.
TCGCGTAGGTTACCAATGGGGCATTCAGCTTTCT showed a PBM binding z-score of 1.41.
For TTACCAAGGTAAGCTGAGGTCGTTGATCCAACTC, the PBM binding z-score was -0.421.
CCTACTGGGCCACGAAAGGTCAGTGATTCAGTGA gave a PBM binding z-score of 1.03.
GCTTCTAGATCAAGGTTAAGAAAGACTAAGCTAA gave a PBM binding z-score of 0.224.
Work on ACGATTAGTTGAGACGAGGGCAACCGATAGGTTG yielded a PBM binding z-score of -0.114.
In the case of ATATGTAGGTGAGCTGGGGTCATTCAGACTAGGC, the PBM binding z-score is reported as 3.65.
For CCTAGTTGGTCAGGAGGTCTCACACCGGATATGA, the PBM binding z-score was -0.0549.
Sequence CTCGAAAGGTCGTGCTCAGGTGAGGATACCAAAC has a PBM binding z-score of 0.853.
With CCGGCTGGGGCAAGGTTACCATAACGCACAGCCA the PBM binding z-score was -0.299.
CCGACTGGGGCATAAGGTTACCATAAGCCAGCCC was tested, and the PBM binding z-score was 0.853.
For GCGACTGGGGCACAGCAGGTTACCATAAGGTTGG, the PBM binding z-score was -0.344.
AGTCAAAGTTAAGGACGAGGTAACGTAAAGCACG was tested, and the PBM binding z-score was 0.301.
Sequence CGTCCAAGGTCAACGTCAGTGAAAGAGACTCGAA has a PBM binding z-score of 1.61.
With ACAGACAGGTGAGTGAATGTAACTCAGCTGGACG the PBM binding z-score was -0.216.
GCTGCTAGGTCAACTGATGGTCAGATAAAGCTCG gave a PBM binding z-score of 0.958.
TGAATGAGGTTATAGGATCAGGGAACGTTGCAAA showed a PBM binding z-score of 1.15.
Work on TAGTCTAGGTCATTGGGCCAGTATAGTACGCATC yielded a PBM binding z-score of 3.
Sequence CCAACTGGGCCAAAGGTCATTGATTCCAATGCTC has a PBM binding z-score of 10.8.
With AGCCAAAGTTCATCTAGGTAACGTAAGATATGCT the PBM binding z-score was 2.27.
Sequence TCATATAGGTCATACAGGTGAAAGTCGGCATCTA has a PBM binding z-score of 5.26.
